Laboratory results reported in the supplement of paper PMC12669032.
A number with no mark means an inactive call.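 The calls were made as follows: active = AUC reduced over 20% with Padj below 0.05 in at least 2 of 3 replicates; inactive = otherwise.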

These molecules were tested on Coprococcus comes (assay: growth AUC relative to DMSO control (median of replicates) (fraction); higher = more growth (less inhibition), active = hit call of the paper). Details: 20 µM; 24 h.
Summary of the method: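 Gut bacterial monocultures were grown anaerobically at 37 °C in mGAM from a starting OD600 of 0.05 with 20 µM compound (1% DMSO), in round-bottom 96-well plates under pierced gas-permeable seals, and OD600 was read hourly for 24 h. With the minimum OD set to 0, area under the growth curve was normalised to the plate median of solvent-only wells, or to row and column medians on the industrial chemical plate. Each value is the median of three biological replicates grown on separate days.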
For `CC1(C)C(C=C(Cl)Cl)C1C(=O)OC(C#N)c1ccc(F)c(Oc2ccccc2)c1` (mixture of isomers), the “growth AUC” value was 0.981.
`c1ccc2c(c1)cc1ccc3cccc4ccc2c1c34` was tested, and the “growth AUC” value was 1.
For `CCc1cccc(C)c1N(C(=O)CCl)C(C)COC` (stereo not given), the “growth AUC” value was 1.03.
With `CO/C=C(/C(=O)OC)c1ccccc1Oc1cc(Oc2ccccc2C#N)ncn1` the “growth AUC” value was 0.964.
In the case of `O=C(NCCc1ncc(C(F)(F)F)cc1Cl)c1ccccc1C(F)(F)F`, the “growth AUC” value is reported as 1.
`CC(=O)CC(c1ccc(Cl)cc1)c1c(O)c2ccccc2oc1=O` (stereo not given) was tested, and the “growth AUC” value was 0.987.
`CCOP(=S)(OCC)Oc1ccc(S(C)=O)cc1` (stereo not given) was tested, and the “growth AUC” value was 1.
In the case of `CCOP(=O)(NC(C)C)Oc1ccc(S(C)(=O)=O)c(C)c1` (stereo not given), the “growth AUC” value is reported as 1.06.
`Clc1cccc(C(Cl)(Cl)Cl)n1` was tested, and the “growth AUC” value was 1.02.
In the case of `COP(=O)(OC)Oc1ccc(S(C)(=O)=O)c(C)c1`, the “growth AUC” value is reported as 0.989.
In the case of `Clc1ccc(C(c2ccc(Cl)cc2)C(Cl)(Cl)Cl)cc1`, the “growth AUC” value is reported as 0.964.
For `O=c1oc2ccccc2c(O)c1C(CC(O)c1ccc(-c2ccc(Br)cc2)cc1)c1ccccc1` (stereo not given), the “growth AUC” value was 0.923.
For `C[Si](Cn1cncn1)(c1ccc(F)cc1)c1ccc(F)cc1`, the “growth AUC” value was 0.412 (active).
In the case of `CCCCN(CC)c1c([N+](=O)[O-])cc(C(F)(F)F)cc1[N+](=O)[O-]`, the “growth AUC” value is reported as 1.03.
`Cc1cc(Cl)ccc1OCC(=O)O` was tested, and the “growth AUC” value was 1.02.
